In PubChem BioAssay (NCI):
Several values for one entry are separate records, joined by “and”; a condition that tells them apart may be missing. Equal values may be shown once. About 83,000 compounds went through this panel and 20% of them were active in at least one assay; those are over-represented in the sample as a whole.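 Testing used 96-well plates and a 48-hour single-concentration exposure. Example: -40 means 40% of the starting cells died.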 Values without a mark were called inactive. Activity calls are given as the source filed them. The calls were made as follows: active = growth percent below 10; inactive = the rest.

Experiments:
Experiment in all cases: NCI-60 one-dose screen, 48 h (100 = growth as untreated, 0 = no growth, -100 = all killed)
Conditions in all cases: 10 µM unless noted
SR leukemia = test system: SR leukemia
RPMI-8226 leukemia = test system: RPMI-8226 leukemia
OVCAR-8 ovarian = test system: OVCAR-8 ovarian
OVCAR-5 ovarian = test system: OVCAR-5 ovarian
OVCAR-4 ovarian = test system: OVCAR-4 ovarian
SK-OV-3 ovarian = test system: SK-OV-3 ovarian
IGROV1 ovarian = test system: IGROV1 ovarian
OVCAR-3 ovarian = test system: OVCAR-3 ovarian
HS 578T breast = test system: HS 578T breast
NCI/ADR-RES ovarian = test system: NCI/ADR-RES ovarian
T-47D breast = test system: T-47D breast
BT-549 breast = test system: BT-549 breast
MDA-MB-435 melanoma = test system: MDA-MB-435 melanoma
SW-620 colon = test system: SW-620 colon
MCF7 breast = test system: MCF7 breast
HCT-116 colon = test system: HCT-116 colon
HCC-2998 colon = test system: HCC-2998 colon
KM12 colon = test system: KM12 colon
MDA-MB-468 breast = test system: MDA-MB-468 breast

Structure (SMILES)	growth (SR leukemia)	growth (RPMI-8226 leukemia)	growth (OVCAR-8 ovarian)	growth (OVCAR-5 ovarian)	growth (OVCAR-4 ovarian)	growth (SK-OV-3 ovarian)	growth (IGROV1 ovarian)	growth (OVCAR-3 ovarian)	growth (HS 578T breast)	growth (NCI/ADR-RES ovarian)	growth (T-47D breast)	growth (BT-549 breast)	growth (MDA-MB-435 melanoma)	growth (SW-620 colon)	growth (MCF7 breast)	growth (HCT-116 colon)	growth (HCC-2998 colon)	growth (KM12 colon)	growth (MDA-MB-468 breast)
COc1cccc(NC(=O)c2ccc(NC(=O)CCl)s2)c1	-0.752% (active)	-22.9% (active)	10.2%	47.3%	94.6%	-1.99% (active)	-13.4% (active)	35.8%	65.9%	22.5%	26.2%	27.2%	2.66% (active)	3.86% (active)	5.63% (active)	-27.4% (active)	80.6%	42.4%	-14.7% (active)
NS(=O)(=O)c1ccc(Nc2nc(SCC(=O)c3ccc(F)cc3)nc3ccccc23)cc1	19.6%	30.6%	52.9%	78.1%	37.3%	67.3%	46.4%	47.1%	53.1%	28.7%	19.5%	44.2%	0.411% (active)	50.5%	19.1%	39%	47.5%	19.4%	11.4%
Clc1ccccc1Nc1nnc(-c2c[nH]c3ccccc23)o1	15.7%	4.23% (active)	13.4%	29.8%	73.2%	22.1%	19.4%	9.25% (active)	18.2%	-18.8% (active)	27.3%	25.1%	-44.2% (active)	29%	14.9%	8.25% (active)	6.55% (active)	15%	-22.5% (active)
CCOc1ccc(-c2cc(-c3cc(C(C)C)c(O)cc3C)nn2-c2ccc(S(N)(=O)=O)cc2)cc1	5.54% (active)	13.8%	36.4%	53%	29.6%	55.3%	80.4%	36.2%	35.9%	4.14% (active)	18.4%	3.59% (active)	-43.6% (active)	33.3%	12%	24%	4.6% (active)	7.96% (active)	-16.5% (active)
COc1cc(CNC(=O)C[C@H](C)CCC=C(C)C)ccc1OCc1cn(-c2ccccc2F)nn1	73.4%	81.8%	66.5%	94.9%	71.4%	43.6%	81.9%	105%	39.5%	54.8%	60.6%	71%	100%	92.7%	66.9%	60.2%	101%	99.3%	57.7%
COc1ccc(-c2cc(-c3ccccc3)c(C#N)c(=O)[nH]2)cc1S(N)(=O)=O	100%	100%	113%	99.3%	102%	99.4%	126%	109%	109%	105%	102%	89.5%	102%	102%	103%	103%	122%	103%	102%
Cc1ccc(C(=O)Nc2cc(-n3cnc(F)c3)cc(C(F)(F)F)c2)cc1C#Cc1cnc2cccnn12	18.6%	33.1%	66.8%	68.3%	77.4%	114%	71.5%	119%	35.8%	57.2%	76.1%	60.1%	46.4%	45.1%	38.8%	19%	70.6%	39.1%	81.7%
CC(=O)Nc1cccc(-n2c(COc3ccc(Br)cc3)nc3ccccc32)c1	79.1% and 87.9%	87.2% and 107%	113% and 114%	105% and 109%	88.1% and 101%	76.5% and 107%	90.7% and 111%	96.9% and 97.7%	78.2% and 106%	89.3% and 104%	88.5% and 109%	109% and 97.2%	107% and 103%	97.9% and 103%	82.3% and 97.2%	101% and 102%	129% and 112%	103% and 101%	81.7% and 102%
Cc1ccc(NC(=O)N/N=C/c2c[nH]c3ccccc23)c(C)c1	12.3%	9.67% (active)	-23.7% (active)	15.5%	47.3%	21.8%	22.3%	-33.2% (active)	20.4%	3.88% (active)	46.7%	17.2%	-14.3% (active)	24.8%	7.55% (active)	-15.3% (active)	-11.2% (active)	-25.5% (active)	3.12% (active)
Cc1ccc(C(C(=O)NC2CCCCC2)N(Cc2ccccc2Cl)C(=O)c2ccc(CN3CCOCC3)o2)o1 (stereo not given)	103%	80.4%	104%	99.8%	96.8%	112%	92.5%	110%	86%	87.5%	99.9%	152%	102%	105%	95.3%	89.1%	94.7%	99.4%	84.7%
N#Cc1c(-c2ccc(F)cc2)nc(SCc2ccccc2)nc1N1CCNCC1	-10.3% (active)	-58% (active)	-77.5% (active)	-96.3% (active)	-75% (active)	-67.9% (active)	-95.6% (active)	-61.3% (active)	-45.6% (active)	-51.1% (active)	-75.9% (active)	-97.4% (active)	-83.6% (active)	-78.7% (active)	-84.7% (active)	-96.9% (active)	-64.6% (active)	-84.3% (active)	-64.3% (active)
O=C1c2cccc3c(N4CCN(Cc5ccccc5)CC4)ccc(c23)C(=O)N1c1cccc(-c2nn(-c3ccccc3)cc2-c2nc3ccccc3s2)c1	87.3%	103%	115%	107%	105%	102%	89.5%	102%	106%	104%	97.6%	114%	108%	101%	88.6%	100%	127%	108%	95.7%
CN(C)CCOc1ccc(C(=O)C2[C@H](c3ccc(Cl)cc3)[C@@H](c3ccccc3)NC23C(=O)Nc2ccc(Cl)cc23)cc1 (stereo not given in full)	-77.4% (active)	-43.6% (active)	-67.9% (active)	-79.2% (active)	-91.5% (active)	-86.4% (active)	-87% (active)	-51.4% (active)	-29.4% (active)	-90.7% (active)	-81.7% (active)	-97.6% (active)	-96.2% (active)	-87.2% (active)	-81.5% (active)	-91% (active)	-91.8% (active)	-67.1% (active)	-92.3% (active)
CN(C)c1nc(NCCNS(=O)(=O)c2ccc(C3=Nc4c(N)nc(N)nc4NC(c4ccc(C(F)(F)F)cc4)C3)cc2)nc(N2CCOCC2)n1 (stereo not given)	3.12% (active)	34.8%	43.2%	78%	58%	55.8%	45.7%	58.2%	40.7%	91.8%	24.7%	1.02% (active)	44.3%	54.7%	21.8%	17.1%	27.3%	47.8%	5.66% (active)
CN(C)CCCNC(=S)Nc1ccc(/C=C/c2ccc(Cl)cc2)cc1	-1.02% (active)	3.25% (active)	-40.8% (active)	-99.6% (active)	-68.2% (active)	-56.9% (active)	-70.4% (active)	23.6%	11.7%	-43.6% (active)	-48.7% (active)	-69.2% (active)	-90.6% (active)	-41.7% (active)	-46.2% (active)	-11.1% (active)	-84.2% (active)	-36.8% (active)	-88.7% (active)
